Source: ChEMBL document CHEMBL1961873, “Compounds: GSK PKIS; Assays: Nanosyn kinase panel” (2012)

Each molecule was assayed against Protein kinase C eta type (Homo sapiens) (UniProt P24723). Conditions: at 0.1 µM.
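Also: values are the mean percent inhibition of PKC-eta.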

Protein kinase C eta type (Homo sapiens), sequence (P24723 whole entry): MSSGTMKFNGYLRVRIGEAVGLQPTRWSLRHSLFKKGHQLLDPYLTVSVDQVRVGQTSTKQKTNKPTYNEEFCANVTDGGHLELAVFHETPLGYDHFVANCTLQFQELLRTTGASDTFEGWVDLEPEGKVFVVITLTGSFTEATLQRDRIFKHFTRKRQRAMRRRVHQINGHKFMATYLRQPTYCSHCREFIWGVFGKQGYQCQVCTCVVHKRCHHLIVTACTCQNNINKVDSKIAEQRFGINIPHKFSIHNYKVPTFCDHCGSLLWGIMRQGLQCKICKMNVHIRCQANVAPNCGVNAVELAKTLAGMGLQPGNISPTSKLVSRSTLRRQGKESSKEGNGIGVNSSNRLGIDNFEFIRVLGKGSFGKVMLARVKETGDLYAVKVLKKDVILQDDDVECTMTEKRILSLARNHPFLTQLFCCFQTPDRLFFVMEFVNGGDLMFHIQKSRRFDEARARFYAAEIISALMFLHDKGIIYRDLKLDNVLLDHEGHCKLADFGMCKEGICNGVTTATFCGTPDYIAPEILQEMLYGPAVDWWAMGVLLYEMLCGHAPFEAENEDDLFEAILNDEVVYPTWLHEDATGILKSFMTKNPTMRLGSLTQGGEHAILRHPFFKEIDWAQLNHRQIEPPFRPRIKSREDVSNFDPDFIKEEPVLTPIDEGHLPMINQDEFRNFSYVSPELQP

Structure (SMILES) | inhibition [%]
CN(C)CCCn1c(-c2nonc2N)nc2cnccc21 | 6.38
CN(c1ccc(NC(=O)Nc2ccc(OC(F)(F)F)cc2)cc1)c1ccnc(Nc2cccc(S(N)(=O)=O)c2)n1 | 0.81
O=C(Nc1ccc(Oc2ccc3[nH]c(NC(=O)c4ccco4)nc3c2)cc1)Nc1cc(C(F)(F)F)ccc1F | 1.15
c1ccc(Cc2nc3ccc(Nc4ncnc5ccccc45)cc3[nH]2)cc1 | 2.55
C[C@@H](Oc1cc(-n2cnc3ccc(OCC4CCN(C)CC4)cc32)sc1C(N)=O)c1ccccc1C(F)(F)F | -5.73
Nc1nccc(-c2c(-c3ccc(F)cc3)nn3cc(C(F)(F)F)ccc23)n1 | -1.68
NC(=O)c1cccc(Nc2nccc(Nc3cccc(F)c3)n2)c1 | 1.84
Nc1nccc(C#Cc2cncnc2Nc2ccc(OCc3cccc(F)c3)c(Cl)c2)n1 | 2.81
NC(=O)c1sc(-n2cnc3ccccc32)cc1OCc1ccccc1Br | 5.09
CN(C)c1cc2c(Nc3ccc4c(cnn4Cc4ccccc4)c3)ncnc2cn1 | -1.26
NS(=O)(=O)c1ccc(-c2cc3ccncc3cc2OCc2ccccc2)cc1 | 4.33
Nc1ccc(C#Cc2cncnc2Nc2ccc(OCc3cccc(F)c3)c(Cl)c2)cc1 | 4.79
FC(F)(F)c1ccc(-c2nn3ncccc3c2-c2ccnc(Nc3ccc4c(c3)OCCO4)n2)cc1 | 1.27
Cc1cc(-c2ccccn2)cc(C)c1/C=C/c1cncc(-c2nn[nH]n2)c1 | 2.25
CCn1c(-c2nonc2N)nc2c(C#CC(C)(C)O)nc(OCCNC)cc21 | 78.9
Oc1cccc(-c2nc(-c3ccccc3)[nH]c2-c2ccncc2)c1 | 2.41
C[C@@H](Oc1cc(-n2cnc3ccc(OC[C@@H](O)CO)cc32)sc1C(N)=O)c1ccccc1Cl | 0.53

Structure (SMILES) | inhibition [%]
OCc1ccc(-c2nc(-c3ccccn3)c(-c3ccc4c(c3)OCO4)[nH]2)cc1 | 3.79
Cc1ccc(NC(=O)CC2CC2)cc1-c1ccc(C(=O)NCC2CC2)cc1 | 3.52
COc1ccc(-c2nn3ncccc3c2-c2ccnc(Nc3cccc(C(F)(F)F)c3)n2)cc1 | 0.87
Cc1ccc2c(c1)/C(=N/Nc1ccc(S(N)(=O)=O)cc1)C(=O)N2 | -0.77
COc1cc(/C=N/Nc2ncnc3c2cnn3C(C)C)ccc1O | 0.82
NS(=O)(=O)c1ccc(NC=C2C(=O)Nc3ccc4ncsc4c32)cc1 | 6.21
COc1cc(Nc2nccc(-c3cnn4ncccc34)n2)cc(OC)c1 | 3.16
CCS(=O)(=O)c1ccc(OC)c(Nc2nccc(N(C)c3ccc4c(C)n[nH]c4c3)n2)c1 | 3.8
Cc1ccc(Nc2ccnc(Nc3cccc(C(N)=O)c3)n2)cc1O | 6.2
CS(=O)(=O)Nc1cccc(-c2ccc3c(NC(=O)C4CC4)n[nH]c3c2)c1 | 1.82
NS(=O)(=O)c1ccc(Nc2cc(-c3cccc(O)c3)n[nH]2)cc1 | 3.19
COC(=O)c1cncc(/C=C/c2c(C)cc(O)cc2C)c1 | 4.57
COc1cc2ncnc(Nc3ccc(C)c(O)c3)c2cc1OC | 3.76
COC(=O)Nc1nc2cc(Oc3ccc(NC(=O)Nc4cccc(Br)c4)cc3)ccc2[nH]1 | -0.37
[O-][S+]1CCN(Cc2ccc(-c3ccc4ncnc(Nc5ccc(OCc6ccccc6)c(Cl)c5)c4c3)o2)CC1 | 1.86
COc1cc2ncn(-c3cc(OCc4ccccc4S(C)(=O)=O)c(C#N)s3)c2cc1OC | 0.91
